Bioassay records (PubChem)
The list is not random: actives were taken first. Their share in the collection is about 12%.
Sfp inh – inhibitors of Bacillus subtilis Sfp phosphopantetheinyl transferase | Q9F4F7 | Biochemical Sfp PPTase activity, qHTS | Potency, µM, without a hit: largest response in the series, negative = inhibition, actives largely listed as inhibitors | 310,000 tested, 3.5% active | AID 1490;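 further: the enzyme is Sfp with the accession as filed and its product quenches rhodamine fluorescence; 0% = enzyme reaction without inhibitor and -100% = no enzyme wells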
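Buffer: 50 mM Hepes-Na pH 7.6, 10 mM MgCl2, 0.01% Nonidet P-40, 0.01% BSA. Enzyme 15 nM, pre-exposed to compound 15 min; substrates then added and fluorescence change tracked over 30 min.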
G9a block – blocks human histone lysine methyltransferase G9a. G9a H3K9 monomethylation, AlphaScreen, 2 h. Q96KQ7. 350,000 tested, 8.8% active. Potency, µM (top dose mostly 102 µM), for the others: top-dose activity, negative = inhibition, most hits filed as inhibitors; further: on the % scale 0 is the no-effect control and ±100 the full control effect; nearly all actives have a fitted effect of over 75% in size
Target sequence (Q96KQ7 913-1193 limits assumed): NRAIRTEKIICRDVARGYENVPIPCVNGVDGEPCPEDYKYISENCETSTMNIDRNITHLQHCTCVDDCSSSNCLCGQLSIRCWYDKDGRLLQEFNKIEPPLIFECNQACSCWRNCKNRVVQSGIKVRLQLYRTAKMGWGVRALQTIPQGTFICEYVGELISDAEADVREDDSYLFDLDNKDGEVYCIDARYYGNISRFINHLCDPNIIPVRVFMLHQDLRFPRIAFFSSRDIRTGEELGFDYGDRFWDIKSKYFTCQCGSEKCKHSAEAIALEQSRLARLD
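AlphaScreen detection with an anti-monomethyl H3K9 antibody quantified product after a 2 h room-temperature reaction containing 500 nM biotinylated H3K9 peptide, 20 µM SAM and 20 nM enzyme, which had been preincubated 15 min with compound.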
HP1b binding inh – inhibitors of HP1-beta chromodomain binding to methylated histone tails. P83916. AlphaScreen HP1-beta / biotin-H3K9me3 peptide binding. Potency, µM (top dose mostly 114 µM), for inactives: at the highest dose activity change, negative = inhibition, actives largely listed as inhibitors. 390,000 tested, 0.56% active. AID 540317; further: nearly all actives have a fitted effect of over 70% in size
Target sequence (P83916 whole entry, looked up): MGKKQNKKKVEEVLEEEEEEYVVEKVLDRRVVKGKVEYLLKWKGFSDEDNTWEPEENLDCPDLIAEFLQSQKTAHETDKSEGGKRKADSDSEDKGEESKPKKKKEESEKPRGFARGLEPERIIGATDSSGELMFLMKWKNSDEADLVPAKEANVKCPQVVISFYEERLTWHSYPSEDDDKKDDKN
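Compound inhibition of the preformed complex between 50 nM HP1-beta and 50 nM biotinylated H3K9me3 peptide was read by AlphaScreen. Buffer was PBS pH 7.4 with 0.01% Tween-20. Incubations ran 30 min at room temperature, with 10 ug/mL donor/acceptor beads.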
BAZ2B block – BAZ2B (human) inhibition; AlphaScreen BAZ2B-H3K14Ac peptide displacement; Potency, µM (titrated, usually from 114 µM), for inactives: at the top dose activity change, negative = inhibition, most hits filed as inhibitors; 360,000 tested, 4.4% active; further: on the % scale 0 is the no-effect control and ±100 the full control effect; nearly all actives have a fitted effect of over 60% in size
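AlphaScreen luminescence quantifies BAZ2B engagement of H3K14Ac peptide; the protein and biotinylated peptide are both at 50 nM final, buffer PBS pH 7.4 with 0.01% Tween-20, all steps at room temperature.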
JMJD2A Tudor – JMJD2A Tudor domain (human) inhibition. O75164. AlphaScreen JMJD2A-Tudor / H3K4me3 peptide binding. Potency, µM (titrated, usually from 114 µM), without a hit: at the highest dose activity change, negative = inhibition, hits mostly inhibitors. 390,000 tested, 4.4% active. AID 504339; further: on the % scale 0 is the no-effect control and ±100 the full control effect; nearly all actives have a fitted effect of over 50% in size
* hit, by the source's call; ? = inconclusive; . = no result shown; ! = not active in a repeat; [ ] = another dose, or the depositor's remark. The call rests on the fitted dose curve; in most records, active means well fitted curve in the direction sought with a large enough effect; inconclusive means small, poorly fitted or top-dose-only effect, or another doubt; inactive means no such curve, though single readings can be large; an effect the other way counts as inactive or inconclusive. Potency means the concentration at half of the fitted maximal effect.

SMILES | Sfp inh | G9a block | HP1b binding inh | BAZ2B block | JMJD2A Tudor
CCOC(=O)CSc1nc(N)c(C(=O)Nc2ccc(N(C)C)cc2)s1 | -8% | 16µM* | ? | 50µM* | 40µM*
Cc1c(NC(=O)Nc2ccc([N+](=O)[O-])cc2)c(=O)n(-c2ccccc2)n1C | 6% | 18% | 13% | -3% | 16µM*
O=C1c2ccccc2C(=O)C1c1cc2ccccc2cn1 | . | . | 65% | . | -23%
Cc1ccc(N2CC(C(=O)NCCS(=O)(=O)N3CCN(c4ccccc4F)CC3)CC2=O)cc1 (configuration not stated) | 16% | -8%[59 µM] | 1% | -15% | 16µM*!
Cc1cccc(-c2nc3c(c(SCC(=O)N4CCOCC4)n2)Cc2c(CO)cnc(C)c2O3)c1 | -6% | 45µM* | 37% | ? | ?
C=CCN(CC=C)CCCOc1ccc(C)cc1OC | -23% | 25µM* | ? | 25µM* | 0.32µM*
CCOC(=O)c1c(C)[nH]c(C(=O)Cn2c(=O)c3c(ncn3CC)n(Cc3ccccc3)c2=O)c1C | -9% | 8.9µM* | 5% | -6% | -22%
Cc1ccc(C)c(N2CCN(C(=O)c3ccc(-c4nc(COc5ccccc5)c(C)o4)cc3)CC2)c1 | . | -44%[59 µM] | 22% | -35% | -24%
Cc1ccc(-c2nsc(SCC(=O)NCc3ccc4c(c3)OCO4)n2)cc1 | -6% | 23% | 34% | 7% | -1%
O=C(/C=C/c1ccccc1)c1cc(Br)ccc(=O)c1O | 16µM* | 13µM* | ? | 45µM* | 56µM*
COc1ccc(S(=O)(=O)NC(CC(=O)O)c2ccco2)cc1 (configuration not stated) | 11% | 1% | 32% | 3% | -4%
CN(C)c1ccc(C(=S)N2CCOCC2)cc1Br | ? | ? | -23% | 5% | -15%
CN(C(=O)CC1C(=O)NCCN1CC(c1ccccc1)c1ccccc1)C(C1CC1)C1CC1 (configuration not stated) | 13% | ? | 24% | -25% | -24%
Cc1ncc(CO)c2c1Oc1nc(-c3ccccc3)nc(SCC(=O)N3CCOCC3)c1C2 | 29% | 32µM* | 19% | -31% | -36%
O=C1Nc2ccc(Br)cc2/C1=C/C(=O)c1ccc2c(c1)OCO2 | 56µM* | 10µM* | -13% | ? | ?
CC/C=C\C/C=C\C/C=C\C/C=C\C/C=C\C/C=C\CCC(N)=O | -19% | . | . | . | .
CCCCN(CC)C(=O)Cn1c(=O)n(-c2ccc(OCC)cc2)c(=O)c2c3c(sc21)CCC3 | . | -50%[59 µM] | 24% | -2% | -15%
COCCn1c(SCC(=O)Nc2ccc(C(C)=O)cc2)nnc1-c1ccco1 | -7% | 16% | 35% | -1% | -6%
CCOC(=O)c1[nH]c(C)c(CCC(=O)NCc2ccccc2)c1C | . | -4%[59 µM] | 20%[57 µM] | -19% | -17%
Cc1cc(C)cc(N(CC(=O)NCC2CCCO2)C(=O)CCC(=O)Nc2nccs2)c1 (configuration not stated) | 23% | -2% | 25% | -12% | -21%
O=C(CSc1ccccc1F)Nc1ccc(N2CCOCC2)cc1 | . | ? | 29% | 13% | -16%
Cc1ccc(OCC(=O)Nc2cc(C(=O)O)cc(C(=O)O)c2)cc1C | ? | ? | -11% | -13% | 8.9µM*
O=C(COC(=O)c1ccccc1Nc1ccccc1)NCc1ccccc1 | 10% | 50µM* | 46% | 3% | 1%
Cc1ccc2c(c1)NC(=O)C(CC(=O)Nc1ccccc1Cl)O2 (configuration not stated) | . | -4%[59 µM] | 11% | 3% | -13%
CC(=O)c1ccc(Nc2ccc(-c3ccccc3C)nn2)cc1 | -6% | . | 10% | 79µM* | -32%
SMILES | Sfp inh | G9a block | HP1b binding inh | BAZ2B block | JMJD2A Tudor
COc1ccc(NS(=O)(=O)c2cc(NC(=O)c3ccc(=O)[nH]c3)ccc2N2CCCC2)cc1 | -17% | . | -14% | 40µM* | ?
O=C(Cn1ncn2c(cc3ccccc32)c1=O)NCCc1cccs1 | -9% | ? | 15% | -4% | -25%
O=C(NC1CC1)[C@@H]1CSC2c3ccccc3C(=O)N21 (some centres not stated) | 19% | -9% | 33% | -21% | -5%
Cc1cc(C)cc(NC(=O)CSCc2cc(=O)c3ccc(C)c(C)c3[nH]2)c1 | . | 6%[59 µM] | 22%[57 µM] | -1% | 3%
O=C(O)CCc1cc(F)c(S(=O)(=O)N2CCN(S(=O)(=O)c3ccc4c(c3)OCCO4)CC2)cc1F | . | . | . | . | -5%
Cc1c(C(=O)NCCn2ccc3ccccc32)cccc1[N+](=O)[O-] | 15% | -43% | 25% | . | -18%
CC(=O)OCC1=C(C(=O)O)N2C(=O)C(NC(=O)C(C)Cn3nc(C)c(Cl)c3C)C2SC1 (configuration not stated) | -10% | 40µM* | -9% | 56µM* | -29%
COc1ccc(C(=O)/C=C/Nc2ccc(S(=O)(=O)Nc3cc(OC)nc(OC)n3)cc2)c(OC)c1 | -4% | 25µM* | 10% | -22% | -26%
COc1cc(OC)cc(C(=O)NC(C(=O)Nc2ccc(N3CCOCC3)cc2)C(C)C)c1 (configuration not stated) | . | 50µM* | 13% | -3% | -14%
CCOc1ccc(C2/C(=C(\O)c3c(C)[nH]c(C(=O)OC)c3C)C(=O)C(=O)N2CCN(C)C)cc1 (configuration not stated) | -19% | 45µM* | 4% | 0% | 35µM*
COc1ccc(C/C(C)=N/NC(=S)Nc2ccc(C(C)C)cc2)cc1 | -1% | 7.9µM* | 22% | -36% | 7.9µM*
O=C1NC(=O)/C(=C/c2ccc(-c3cccc([N+](=O)[O-])c3)o2)S1 | 89µM* | . | -8% | ? | ?
COc1ccc(CNCCc2ccc(Cl)cc2)cc1OCc1ccccc1 | -29% | 10µM* | ? | 56µM* | 40µM*
C=Cn1cc[n+](CC(=O)c2ccc(Br)cc2)c1 | 21% | 12% | 22% | -9% | -2%
CC1CC(C)CN(CCCNC(=O)CCC(=O)N2CC(C)Oc3ccccc32)C1 (configuration not stated) | 12% | 7% | 20% | -2% | -11%
COc1cc(CN2CCCC(C)C2)ccc1OCc1ccccc1 (configuration not stated) | -2% | . | 12% | 11% | -14%
COc1ccc(NC(=S)N2CCC(C(=O)c3ccc(F)cc3)CC2)cc1 | . | . | 40% | . | -27%
CCCn1c(-c2ccc(F)cc2)nc2c(NCCN3CCCC3)nc(C)nc21 | 8% | . | . | . | .
O=C(COc1cc(F)ccc1[N+](=O)[O-])Nc1ccc(N2CCCCC2)cc1 | . | ? | ? | 32µM* | 40µM*
COc1ccc(C(=O)NCc2nnc(SCC(=O)N3CCCCC3)o2)cc1OC | -13% | 79µM* | 32% | -17% | 3%
Nc1nc(N)c2ncc(C(=O)CCc3ccccc3)nc2n1 | 0% | 40µM* | -26% | ? | 14µM*
O=C(Cc1ccccc1F)Nc1cc(S(=O)(=O)N2CCOCC2)ccc1N1CCCC1 | . | . | 19% | . | -13%
COc1ccc(/C=N/NC(=S)SC)cc1OC | 10% | -33% | 36% | ? | -27%
CN(C)c1ccc(C(=S)NCc2ccco2)cc1 | 14µM* | ? | ? | ? | ?
Cc1ccc(C)c(-n2sc3ccc(F)cc3c2=O)c1 | . | -1%[0.501 µM] | -25% | 18µM* | 14µM*
CC1=NN(C(N)=S)C(=O)C1N=Nc1c(Br)cc(Br)cc1Br (configuration not stated) | -17% | 0%[0.501 µM] | -18% | 28µM* | 56µM*
CSc1cccc(NC(=O)C2CC(=O)N(Cc3ccccc3)C2)c1 (configuration not stated) | 9% | 45µM* | 38% | -19% | -14%
C#CCOCCOCCOCCNc1nc(N2CCOCC2)nc(N2CCN(C(=O)[C@H](Cc3cc4ccccc4[nH]3)n3cc([C@@H](N)C(C)CC)nn3)CC2)n1 (some centres not stated) | -4% | ? | 21% | ? | ?
